# In PubChem BioAssay AID1376 (SRMLSC, 2008):
# The whole screen tested about 220,000 compounds, of which about 530 (0.24%) were called active. Cut-off read from the data, not from the text of the source: active = inhibition above about 13%; inconclusive = no clear call, values can overlap the other calls; inactive = below that. For the sample, actives were picked, then their nearest neighbours and some compounds at random. Measured potencies and affinities stand elsewhere.
# Molecular target: Bifunctional protein GlmU (Mycobacterium tuberculosis (strain ATCC 25618 / H37Rv)) (UniProt P9WMN3)
# Test: inhibition of mycobacterial GlmU enzyme – biochemical, glucosamine-1-phosphate acetyltransferase (AID 1376);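 note: 0% = complete reaction with vehicle and 100% = reaction without substrate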
# Conditions: M. tuberculosis GlmU acetyltransferase enzyme assay; active compounds read high;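 tested at 30 µM in the primary screen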
# Bifunctional protein GlmU (Mycobacterium tuberculosis (strain ATCC 25618 / H37Rv)), sequence (P9WMN3 whole entry, looked up): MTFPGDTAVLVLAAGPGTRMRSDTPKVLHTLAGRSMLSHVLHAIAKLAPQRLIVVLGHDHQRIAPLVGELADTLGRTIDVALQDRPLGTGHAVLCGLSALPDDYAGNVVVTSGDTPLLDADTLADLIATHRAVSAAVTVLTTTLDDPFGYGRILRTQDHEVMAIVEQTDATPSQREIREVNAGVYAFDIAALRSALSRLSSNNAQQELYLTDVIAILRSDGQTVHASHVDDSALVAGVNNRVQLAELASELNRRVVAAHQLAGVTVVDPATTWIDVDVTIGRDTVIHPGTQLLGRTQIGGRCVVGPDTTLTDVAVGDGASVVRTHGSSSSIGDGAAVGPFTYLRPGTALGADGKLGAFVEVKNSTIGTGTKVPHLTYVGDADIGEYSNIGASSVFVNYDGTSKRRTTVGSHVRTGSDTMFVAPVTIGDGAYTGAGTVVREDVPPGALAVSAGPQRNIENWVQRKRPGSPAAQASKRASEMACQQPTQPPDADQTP
row,SMILES,inhibition
1,CCOC(=O)c1nnn(-c2nc(OC)nc(N3CCCCC3)n2)c1-c1ccccc1,1.53% (inactive)
2,CC1=CC(C)C(C(=O)O)C(C(=O)O)C1 (centres undefined),4.72% (inactive)
3,O=C(/C=C/c1ccco1)Nc1cccnc1Cl,0.97% (inactive)
4,Cc1ccc(-c2csc3ncnc(OCC(=O)NC(=O)NCc4ccco4)c23)cc1,2.74% (inactive)
5,O=C1C2C3C=CC(C3)C2C(=O)N1CCCCN1C(=O)C2C3C=CC(C3)C2C1=O (centres undefined),4.77% (inactive)
6,c1ccc(-n2nnc(-c3cccnc3)n2)cc1,1.76% (inactive)
7,O=C(CCC(=O)c1ccc(Oc2ccccc2)cc1)Nc1cccc(Cl)c1,3.77% (inactive)
8,COC(C[C@H]1O[C@@H]1C(=O)[C@H](C)OCc1ccccc1)OC,5.93% (inactive)
9,Cc1ccccc1NS(=O)(=O)c1ccc2c(c1)NC(=O)CO2,13.3% (active)
10,CC(=O)Nc1ccc(S(=O)(=O)N2CCN(c3ccccn3)CC2)cc1,14% (active)
11,Cn1cc(/C=N/NC(=O)c2cc3cc(Br)ccc3o2)c2ccccc21,-2.19% (inactive)
12,Cc1ccc(NC(=O)Cn2nnc3ccccc32)cc1,-1.28% (inactive)
13,Cc1cccc(N=C2NC(=O)/C(=C/C=C/c3ccco3)S2)c1,13.5% (active)
14,COc1ccc2c(c1)c(C(=O)CN1CCC3(CC1)OCCO3)c(C)n2C,13% (active)
15,CCc1cc2c(SCC(=O)O)ncnc2s1,-4.14% (inactive)
16,Cc1ccc(N2C(=O)C(Cc3ccc(O)cc3)NC2=S)cc1C (centres undefined),-4.47% (inactive)
17,Cc1ccc(C(=O)O)cc1-c1ccc(C=C2C(=O)c3ccccc3C2=O)o1,11.7% (inactive)
18,COc1cccc(Nc2ccccc2C(=O)O)c1,-2.96% (inactive)
19,Cc1c(F)cccc1NS(=O)(=O)c1ccc2c(c1)NC(=O)CO2,-2.89% (inactive)
20,O=C(O)Cn1cc(/C=N/NC(=O)c2cc3cc(Br)ccc3o2)c2ccccc21,-0.33% (inactive)
21,Cc1ccc(-n2c(C)cc(/C=c3/sc4nc5ccccc5n4c3=O)c2C)cc1,0.75% (inactive)
22,Cn1cnnc1SCc1ccc(C(=O)N/N=C(\CCC(=O)O)c2ccc(C(C)(C)C)cc2)cc1,-2.55% (inactive)
23,CC1CCN(c2nncc3ccccc23)CC1,31.2% (active)
24,O=S1(=O)CCN(Cc2cccc(Cl)c2)CC1,-7.45% (inactive)

row,SMILES,inhibition
1,Cc1ccc(N=C2NC(=O)/C(=C/C=C/c3ccco3)S2)cc1,4.9% (inactive)
2,CC(C)C1Oc2cc3oc(=O)ccc3cc2C1=O (centres undefined),0.4% (inactive)
3,COc1ccc(CN2CCOCC2)c(C)c1C,-2.85% (inactive)
4,COc1ccc(/C=C/C(=O)C2CC2)cc1COc1cccc(C)c1C,1.77% (inactive)
5,N/C(=N\N=C\c1ccc(O)cc1O)N[N+](=O)[O-],1.33% (inactive)
6,COc1ccc(NCC(=O)Nc2ccccc2C#N)cc1Cl,16.5% (active)
7,O=C(O)C1CC1c1ccc(Br)cc1 (centres undefined),2.18% (inactive)
8,O=C(c1ccc2c(c1)OCCO2)N1CCN(Cc2ccccc2)CC1,0.55% (inactive)
9,O=C(NCCCN1CCOCC1)c1sc2cc([N+](=O)[O-])ccc2c1Cl,12.9% (active)
10,COC(=O)Cc1c(O)ccn(Cc2ccc3c(c2)OCO3)c1=O,-0.24% (inactive)
11,O=C(c1ccc2c(c1)OCCO2)N1CCN(c2ccc([N+](=O)[O-])cc2)CC1,-4.31% (inactive)
12,CC1CCc2c(sc3ncn(Cc4ccc(C(=O)O)cc4)c(=O)c23)C1 (centres undefined),-5.17% (inactive)
13,O=C(CNc1cccc(C(F)(F)F)c1)N/N=C/c1cn(-c2ccccc2)nc1-c1ccccc1,-4.25% (inactive)
14,CC1(C)CC(=O)C(/C=N/c2ccccn2)=C(O)C1,0.36% (inactive)
15,Cc1ccc(/C=N/NC(=O)C[n+]2ccccc2)o1,5.08% (inactive)
16,Cc1ccc(C2=CSC3=NS(=O)(=O)CCN23)cc1,-2.55% (inactive)
17,CCCCCC/C(C)=C1/SC(=S)NC1=O,-3.54% (inactive)
18,N#C/C(=C\c1ccc(C(=O)O)cc1)c1nc2sc3c(c2c(=O)[nH]1)CCCC3,14.3% (active)
19,Cc1ccc(C)c(C2=CSC3=NS(=O)(=O)CCN23)c1,14.7% (active)
20,COc1ccccc1NC(=O)CCC(=O)N(Cc1ccc(OC)c(OC)c1)c1nccs1,-2.21% (inactive)
21,Cc1ccc(NC(=O)CC2COc3ccccc3O2)cc1 (centres undefined),-0.6% (inactive)
22,O=C(CC1Sc2ccccc2NC1=O)Nc1cccc(-c2nnc3n2CCCCC3)c1 (centres undefined),14.3% (active)
23,CC(=O)N1CCC(=NNC(=O)CSc2cc(C)c(Br)cc2C)CC1,-1.13% (inactive)
24,O=C(N/N=C/c1ccc(-c2cccc([N+](=O)[O-])c2)o1)c1ccccc1O,0.51% (inactive)

row,SMILES,inhibition
1,CCCCC(=O)Nc1ncc(Br)s1,0.1% (inactive)
2,COc1cccc(CN2CCN(S(=O)(=O)c3ccc(Br)cc3)CC2)c1,-0.5% (inactive)
3,CCOc1ccc2c(c1)C(=O)c1cc(OCC(=O)O)ccc1-2,-3.72% (inactive)
4,Cc1ccc(SC(C)c2nc(-c3ccccc3)no2)cc1 (centres undefined),14.3% (active)
5,CCN(CC)c1ccc(/C=N/N2CCN(Cc3ccccc3)CC2)c(O)c1,-0.12% (inactive)
6,COCCCNC(=O)/C(C#N)=C/c1ccc(F)cc1,-2.31% (inactive)
7,O=C(Nc1ccccc1F)C1CCN(C(=O)Cc2ccccc2)CC1,15% (active)
8,O=C(COc1cccnc1[N+](=O)[O-])Nc1ccc2c(c1)OC(F)(F)O2,3.24% (inactive)
9,CC(C)c1cc(NCC2CCCO2)n2c(nc3ccccc32)c1C#N (centres undefined),5.33% (inactive)
10,O=C(O)c1ccc2c3c(cccc13)C(=O)N(c1ccccc1)C2=O,5.53% (inactive)
11,CNc1c([N+](=O)[O-])cnn1-c1ccc(C)cc1,5.02% (inactive)
12,O=C(NCc1ccccc1)c1c(O)c2cccc3c2n(c1=O)CCC3,-6.36% (inactive)
13,Cc1cc(C)n2c(SCCN3C(=O)c4ccccc4C3=O)nnc2n1,0.6% (inactive)
14,Cn1c(SCC(=O)N/N=C/C=C/c2ccco2)nc2ccccc21,13% (active)
15,CC1(C)CC(=O)C(C=Nc2ccc(Cl)cn2)=C(O)C1,13.9% (active)
16,O=c1c2ccccc2oc2ncccc12,3.79% (inactive)
17,Nc1c(C(=O)NCC2CCCO2)sc2nc3c(c(-c4ccco4)c12)CC/C3=C\c1ccco1 (centres undefined),12.4% (inactive)
18,CCc1c(O)nc(SCC(=O)NCc2ccco2)[nH]c1=O,-0.2% (inactive)
19,CCCc1ccc(C(=O)NNc2cc(Cl)ccc2Cl)cc1,2.48% (inactive)
20,Cc1ccc(/C(O)=C2\C(=O)C(=O)N(CC(C)O)C2c2ccccn2)cc1 (centres undefined),-0.84% (inactive)
21,O=C1c2cccnc2C(=O)N1C1CCCCC1,6.11% (inactive)
22,COc1ccc(CNC(=O)c2cnn3c(C(F)F)cc(C)nc23)cc1,14.5% (active)
23,O=C1N=c2ccccc2=C1c1sc(Nc2ccc(O)cc2)nc1O,6.45% (inactive)
24,CN(C(=O)COc1ccccc1C(=O)NCCc1ccccc1)c1ccccc1,1.19% (inactive)

row,SMILES,inhibition
1,COc1ccc(C(=O)Cc2ccc(OC)c(OC)c2)cc1,0.95% (inactive)
2,CN(C)c1ccc(-c2nc3ccccc3n2C)cc1,3.52% (inactive)
3,CCOc1ccc(/C=C(\C#N)C(=O)Nc2cccnc2)cc1,-3.21% (inactive)
4,Cc1ccc(-n2c(C)nc3c(cnn3-c3ccc(F)cc3)c2=O)cc1C,-3.89% (inactive)
5,CCCc1ccc(C(=O)NC(=O)c2ccccc2O)cc1,2.73% (inactive)
6,O=C1CCCC(O)=C1N=Nc1ccc(Cl)c(Cl)c1,0.41% (inactive)
7,COc1ccc(-c2cc(C(=O)N3CCN(c4ccccc4OC)CC3)no2)cc1OC,-2.36% (inactive)
8,Cc1ccc(S(=O)(=O)N2CC(O)CC2C(=O)OCc2nc3sc(C)c(C)c3c(=O)[nH]2)cc1 (centres undefined),1.13% (inactive)
9,CNc1ccc(Br)cc(C(=O)/C=C/c2ccc(Cl)cc2Cl)c1=O,10.2% (inactive)
10,COC(=O)CCC(=O)NC(=S)Nc1ccccc1F,-2.07% (inactive)
11,Cc1cc(/C=C2\SC(=S)NC2=O)c(C)n1C,5.92% (inactive)
12,O=C(NCCCn1ccnc1)C1CC(c2ccccc2Cl)=NO1 (centres undefined),-2.77% (inactive)
13,CC(C)(C)S(=O)(=O)c1ccsc1C(=O)O,0.11% (inactive)
14,COc1cc(/C=N/NC(=O)CCn2c3ccccc3c3ccccc32)cc(OC)c1OC,1.58% (inactive)
15,Cc1cc(O)c2c(c1)C(=O)c1cc(O)cc(O)c1C2=O,-2.62% (inactive)
16,CCCCC1(C)OC(=O)C(=Cc2ccc(-c3ccc(Cl)c(C(=O)O)c3)o2)C(=O)O1 (centres undefined),0.45% (inactive)
17,O=C(O)c1ccccc1-c1ccccc1C(=O)Nc1cccc(Br)c1,0.35% (inactive)
18,Cc1ccccc1NC(=O)CS(=O)(=O)c1cn(CC(=O)N2CCOCC2)c2ccccc12,-2.25% (inactive)
19,O=C1OC(c2cccs2)=N/C1=C/c1ccc(-c2cccc(C(=O)O)c2)o1,18.7% (active)
20,O=C(Nc1ccc(N2CCN(C(=O)c3cccs3)CC2)cc1)c1cccnc1,-0.33% (inactive)
21,O=C(Nc1ccc(N2CCOCC2)cc1)c1ccc2nc(-c3ccco3)c(-c3ccco3)nc2c1,10.1% (inactive)
22,Cc1cccc(NC(=S)NNC(=O)c2csc3c2CCC(C)C3)c1 (centres undefined),2.66% (inactive)
